Screening data: PubChem BioAssay, several laboratories
IEC-6 tox: IEC-6 cytotoxicity, counter-screen for KLF5 inhibitors; luminescence viability; inhibition, % at 5 µM; hit rate 0.78% among 290,000; AID 1825; in the data active means inhibition above about 22%
Ba/F3 V617F tox: reduce viability of Ba/F3 cells dependent on JAK2V617F. AID 1446. hit rate 1.1% among 220,000. inhibition, % at 5.6 µM. Ba/F3 EpoR-JAK2V617F viability, ATP luminescence;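 active means inhibition above the campaign mean plus 3 SD over all tested compounds, cut at about 24% in these data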;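 further: cytokine-independent growth of Ba/F3 cells driven by EpoR plus mutant JAK2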
aSyn 5UTR inh: MLPCN primary screen, SNCA 5' untranslated region; alpha-synuclein 5'UTR reporter, inhibitor activity; inhibition, % (tested at 7.5 µM); hit rate 0.82% among 300,000; in the data active means inhibition above about 60%;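 further: H4 neuroglioblastoma cells stably carrying SNCA 5'UTR luciferase fusion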
BaF3 tox: reduces parental Ba/F3 cell viability, JAK2V617F counter-screen; CellTiter-Glo ATP luminescence; hit rate 1.1% among 220,000; inhibition, % at 5.6 µM;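 active means inhibition above a per-campaign cutoff, the mean inhibition of all tested compounds plus 3 SD, cut at about 27% in these data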
KLF5 inh: suppresses KLF5 promoter-driven expression; hit rate 0.23% among 290,000; DLD-1 KLF5 promoter-luciferase reporter, luminescence; inhibition, % at 5 µM;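 active means inhibition above a per-plate limit of that plate's mean compound inhibition plus 3 SD, cut at about 60% in these data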;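 further: higher means less KLF5 promoter-driven luciferase light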
APP 5UTR inh: APP translation inhibition | AID 1285 | inhibition, % at 2 µM | hit rate 0.82% among 190,000 | SH-SY5Y APP 5'UTR-luciferase reporter, luminescence;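 active means inhibition above a set limit, derived from the sample mean plus 3 SD, cut at about 45% in these data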
Each line names hits and unclear results; the compound was inactive in the other large screens. Compounds with a hit are over-represented: about 2.2% of the library has one in this group of screens.

CNc1ncc(C(=O)c2ccc(Br)cc2)s1	none
O=C(Cn1ncc(Cl)c(Cl)c1=O)NCC1CCCCC1	APP 5UTR inh 96.7 (no result: aSyn 5UTR inh)
O=C(O)c1ccccc1C(=O)N1CC=C(c2ccccc2)CC1	BaF3 tox 38.3
O=C1CSC(c2ccc(Cl)cc2)N1C1CCCCC1 (stereo not given)	BaF3 tox 40.0
O=C(NN=C1CCCC1)c1[nH]c2ccc(Br)cc2c1-c1ccccc1	none (no result: aSyn 5UTR inh, APP 5UTR inh)
Cc1ccc2cc(CN(Cc3ccco3)S(=O)(=O)c3c(C)ccc4nsnc34)c(=O)[nH]c2c1	none
CC(=O)/C=C/c1ccccc1O	none
Cc1ccc(NC(=O)c2cc(N3C(=O)C=CC3=O)ccc2Cl)cc1C	APP 5UTR inh 45.3
C=CCNc1nc2c(c(=O)[nH]c(=O)n2C)n1CC(O)COc1ccc2ccccc2c1 (stereo not given)	none (no result: Ba/F3 V617F tox, BaF3 tox, APP 5UTR inh)
CC(=O)c1sc2c(c1N)c(=O)[nH]c(=O)n2-c1ccccc1	none (no result: Ba/F3 V617F tox, BaF3 tox, APP 5UTR inh)
O=C(NC1CCCC1)c1cc(COc2ccc3ncccc3c2)on1	Ba/F3 V617F tox 36.5, BaF3 tox 43.5 (no result: APP 5UTR inh)
CC(=O)OCC[n+]1c(C)n(-c2ccccc2)c2ccc(Cl)cc21	none
C=CCn1c(O)c(N=NC(=S)Nc2ccccc2F)c2ccccc21	aSyn 5UTR inh 67.4
O=C(Nc1ccccc1C(=O)NCc1cccnc1)c1cccc([N+](=O)[O-])c1	none
COc1ccc(NS(=O)(=O)c2ccc(N3CCOCC3)c(NC(=O)c3cccc(F)c3)c2)cc1	Ba/F3 V617F tox 29.7, BaF3 tox 41.3
O=C(CC(=O)N/N=C/c1c(Cl)cccc1Cl)NCc1cccnc1	none (no result: Ba/F3 V617F tox, BaF3 tox, APP 5UTR inh)
COc1ccc(OC)c(Nc2cc(C)nc3ccc(C)cc23)c1	aSyn 5UTR inh 62.9 (no result: IEC-6 tox, Ba/F3 V617F tox, BaF3 tox, KLF5 inh, APP 5UTR inh)
CNC[C@H](CC1CCCCC1)NC[C@H](Cc1ccccc1)NCCC12CC3CC(CC(C3)C1)C2	aSyn 5UTR inh 125 (no result: Ba/F3 V617F tox, BaF3 tox, APP 5UTR inh)
CCOC(=O)CSc1nc2ccc(N3CCOCC3)cc2c(=O)n1Cc1ccccc1	APP 5UTR inh 77.8
Cc1ccc(-c2noc(CCC(=O)NCC3CCCO3)n2)cc1 (stereo not given)	none
CC(=O)Nc1nc2ccccc2n1Cc1ccccc1Cl	aSyn 5UTR inh 87 (no result: APP 5UTR inh)
CCN1CCc2c(sc(NC(=O)Nc3ccc(Cl)c(Cl)c3)c2C(N)=O)C1	none (no result: aSyn 5UTR inh)
CCCc1sc(N/N=C/c2ccccn2)nc1-c1ccc(Br)cc1	aSyn 5UTR inh 81.8
C/C(Cc1ccccc1)=N\NC(=O)CNC(=O)COc1ccccc1	none (no result: APP 5UTR inh)
CC(=O)NC1=NN(C(C)=O)C(C)(c2ccc3ccccc3c2)S1 (stereo not given)	none
CN1C(=O)CC(=O)N(C)c2cc(S(=O)(=O)N(C)Cc3ccccc3)ccc21	none (no result: Ba/F3 V617F tox, BaF3 tox, APP 5UTR inh)
N#C/C(=C\c1ccc(N2CCOCC2)o1)c1ccccc1	BaF3 tox 30
CC(C)COc1ccc(C(=O)Nc2ccc(NC(=O)c3ccco3)cc2)cc1	none (no result: Ba/F3 V617F tox, BaF3 tox, APP 5UTR inh)
CN(CC(=O)Nc1ccc(S(=O)(=O)N2CCCC2)cc1)Cc1c(F)cccc1Cl	none
CCCN(C(=O)C1CSC2(C)CCC(=O)N12)c1c(N)n(Cc2ccccc2)c(=O)[nH]c1=O (stereo not given)	none (no result: IEC-6 tox, Ba/F3 V617F tox, BaF3 tox, KLF5 inh, APP 5UTR inh)
Cc1cnc(C(=O)OCC(=O)NC(C)C)cn1	BaF3 tox 51.3
Cc1ccccc1C(=O)N1CCN(c2ccc(NC(=O)c3ccc4c(c3)OCO4)cc2)CC1	IEC-6 tox 36.0, Ba/F3 V617F tox 66.7, aSyn 5UTR inh inconclusive, BaF3 tox 67.4
COc1cccc2c1-c1c(O)cccc1C2=O	none (no result: Ba/F3 V617F tox, BaF3 tox, APP 5UTR inh)
COc1ccc(-c2c[n+]3c(n2-c2c(C)n(C)n(-c4ccccc4)c2=O)CCCCC3)cc1	none
Cc1ccc(-n2ncc3c(NCCCN4CCCC4=O)ncnc32)c(C)c1	BaF3 tox 47.1
CN1c2ccccc2C(C)(C)[C@]12C=Cc1cc(O)ccc1O2	Ba/F3 V617F tox 74, BaF3 tox 61
Cc1cc(=O)[nH]c(N/N=C/c2ccccn2)n1	aSyn 5UTR inh 73.8, APP 5UTR inh 64.9
Cn1c(-c2ccc3ccccc3n2)[n+](C)c2ccccc21	Ba/F3 V617F tox 89.0, BaF3 tox 63.3 (no result: APP 5UTR inh)
CN=C(Nc1cc(Cl)ccc1Cl)SC1CC(=O)N(c2ccc(C(=O)OC)cc2)C1=O (stereo not given)	none
Cc1cnc(NC(=O)COc2ccccc2Cl)s1	aSyn 5UTR inh 82
COc1cnc(-c2ccccn2)nc1N(C)c1ccccc1	aSyn 5UTR inh 89 (no result: Ba/F3 V617F tox, BaF3 tox, APP 5UTR inh)
CCOC(=O)c1c(C)[nH]c(C(=O)COC(=O)/C=C/c2ccc(OC(F)F)cc2)c1C	BaF3 tox 65
Cc1ccc(N/C(N)=N/c2nc(CSc3nnc(C)s3)cc(=O)[nH]2)c(C)c1	aSyn 5UTR inh 83, APP 5UTR inh 93
COc1cnc(-c2ccccn2)nc1Oc1ccccc1	none
